Test results from PubChem BioAssay AID588405 (Sanford-Burnham Center for Chemical Genomics, 2011).
Hit rate of the full screen: of about 360,000 compounds, about 6,200 (1.7%) were called active.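 The calls were made as follows: active = inhibition of at least 50% at 20 µM; inactive = the rest.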 The entries come from a sample that favours actives as a whole.

assay: inhibition of PEG-3 promoter activity – cell-based, HeLa, luciferase luminescence, primary screen (AID 588405); settings: HeLa PEG-Prom luciferase reporter, overnight, at 20 µM, active compounds read high

inhibition, active:
Cc1cc(-c2n[nH]c(=S)n2/N=C/C(Br)=C/c2ccccc2)n[nH]1 101%
NC1=CC(=O)C(=O)c2cccnc21 69.9%
COc1ccc(C2CC(c3ccccc3)=NN2C(=O)c2ccc(Cl)c([N+](=O)[O-])c2)cc1 (centres undefined) 72.4%
COc1ccc2[nH]c(=O)c(CN(Cc3cccnc3)S(=O)(=O)c3ccccc3F)cc2c1 59.6%
C/C(=N\NC(=O)Cc1ccc(Cl)cc1)c1ccccn1 104%
CN(C)CCCn1c(=O)n(Cc2ccccc2)c(=O)c2c3c(sc21)CCCCC3 89.8%
Oc1ccc2ccccc2c1N=Nc1nccs1 97.5%
c1c2c(cc3sc(N4CCCCC4)nc13)OCCO2 80.5%
C=C1C2C[C@H](O)C(C)(C)[C@@]2(O)[C@H](O)C[C@]23C[C@@](C)(O)[C@H](CC[C@H]12)[C@H]3O (some centres undefined) 98.4%
COc1ccc(NC(=O)/C(Cl)=C(/Cl)S(=O)Cc2ccc(C)cc2)cn1 (centres undefined) 109%
COc1ccc(NC(=O)c2cc(-c3cc(OC)c(OC)c(OC)c3)nc3ccccc23)c(OC)c1 50.8%
N#C/C(=C(/O)COC(=O)COc1ccc(Cl)cc1)c1nc2ccccc2[nH]1 71.2%
CCOC(=O)c1c(NC(=O)CCl)sc(C(=O)N(CC)CC)c1C 67.2%
Cc1cccc(-c2nc3ccc(C(=O)NCCN4CCN(C)CC4)cc3nc2-c2cccc(C)c2)c1 103%
O=C1C(Cl)=C(Oc2ccccc2)C(=O)c2ccccc21 104%
CN(C)CCNC(=O)c1ccc(Cl)c2cc3ccccc3nc12 102%
CCCCCCCCCCOC(=O)Cn1c(COc2ccc(C)cc2)[n+](C)c2ccccc21 116%
O=C(NC(Nc1nc2ccc([N+](=O)[O-])cc2s1)(C(F)(F)F)C(F)(F)F)c1ccccc1 68.7%

inhibition, inactive:
O=C(NC1CC1)C1=C[C@H](c2c[nH]c3ccccc23)C[C@H](OCc2ccc(CO)cc2)O1 -8.53%
CCOC(=O)c1c(C)oc2cc(Sc3ccccc3)c(O)c(O)c12 -89%
CC1(C(=O)NS(=O)(=O)c2ccccc2)CCN1C(=O)C1CCCCC1 (centres undefined) -0.02%
COc1ccc(C(=O)N2CCCCC2c2cc(C(=O)Nc3ccccc3)no2)cc1 (centres undefined) 1.75%
O=C(COC(=O)c1ccncc1)c1ccccc1 3.29%
Cc1noc(C)c1COC(=O)Cn1c(C)nc2ccccc21 8.44%
CCCNC(=O)C1(C)CCCN(C(=O)c2oc3ccccc3c2C)C1 (centres undefined) -3.03%
CC1(C(=O)NCc2ccco2)Cc2c(-c3ccc4c(c3)OCO4)ccnc2O1 (centres undefined) 7.44%
CCOC(=O)[C@H]1Nc2ccc(Cl)cc2[C@@H]2[C@H]1C1CC(c3ccccc31)N2C(=O)OCc1ccccc1 (some centres undefined) 26.4%
Cc1cccc(N2C(=O)SC(SC(=Nc3ccccc3)Nc3ccccc3)C2=O)c1 (centres undefined) -30%
O=C(Nc1ccc(Cl)c(C(F)(F)F)c1)C1Cc2c(-c3ccccc3Oc3ccccc3)ccnc2O1 (centres undefined) 26.9%
CCCC(=O)N1CCC1(C)C(=O)NCc1ccc(C(C)C)cc1 (centres undefined) 1.21%
COc1ccc(CCNC(=O)Nc2ccc3c(c2)c(=O)n(C)n3C)cc1OC -7.49%
COc1ccc(OC)c(Cc2nnc(CCC(=O)NC3CCCC3)o2)c1 -30.2%
COc1ccc(-c2nnc3n2CCCCC3)cc1 11.4%
COc1ccc(-c2cc3c(c4c2ccn4C)C2CCC3C2)cn1 (centres undefined) -6.53%
Cc1cccn2c(=O)c3cc(C(=O)NC4CCCCC4)sc3nc12 -45%
COCCNC(=O)C1(C)CCCN(Cc2cccc(F)c2)C1 (centres undefined) 1.57%
O=c1c2sccc2nc(SCc2cc(=O)n3ccccc3n2)n1-c1ccc(Br)cc1 40.8%
O=C(NCC1CCN(Cc2ccccc2Cl)CC1)Nc1cccc(Cl)c1 27.8%
O=C1CC(c2cccc(Br)c2)C2=C(CCCC2=O)N1 (centres undefined) -11.1%
COc1ccccc1-n1nnnc1SCC(=O)NC(=O)Cc1ccccc1 3.09%
COc1cccc(-c2ccc3c(c2)N(Cc2ccccc2OC)C(=O)C(C)S3)c1 (centres undefined) -0.98%
O=C(N=C1SC2CS(=O)(=O)CC2N1c1cc(Cl)ccc1Cl)C1CC1 (centres undefined) 3.34%
O=C(NC(Cc1ccccc1)C(=O)N1CCCC1C(=O)O)c1ccccc1 (centres undefined) 11.6%
Cc1cnc(C(=O)OCC(=O)Nc2ccc(Cl)cc2Cl)cn1 -12%
Cc1ccccc1S(=O)(=O)NC(=O)C1(C)CCN1C(=O)C1(c2ccc(Cl)cc2)CC1 (centres undefined) 15.9%
CCOc1c(Nc2cccc(Cl)c2)c(=O)c1=O 19%
CCc1nc2c(OCCOc3ccc(F)cc3)cccn2c1N(C)C(=O)c1ccccc1F 14.6%
Cc1cc(C(=O)N2CCCC2(C)C(=O)O)c(C)o1 (centres undefined) -4.99%
Cc1cc(C)n(CC(O)COc2ccc(C(C)(C)C)cc2)n1 (centres undefined) -28.6%
COc1ccc(CC(N)c2csc(NC(=O)Cc3ccccc3)n2)cc1 (centres undefined) 49.7%
COc1ccc(C(C)C)cc1-c1ccc2nncn2c1 -16.5%
N#CCCN(C(=O)COC(=O)C1CCN(c2ccc(C(F)(F)F)cn2)CC1)c1ccc(F)cc1 -15.9%
COc1cc(NC(=O)c2cc(-c3ccc(F)cc3OC(C)C)n[nH]2)cc(OC)c1OC 33.7%
COc1ccc(S(=O)(=O)N2CCCCCC2)cc1C(=O)N(C)Cc1cccc(OC)c1OC 5.19%
CC(C)(C)N1C(=O)c2c(C(=O)OCc3ccccc3)[nH]c(-c3ccccc3)c2C1=O 24.2%
CC(C)(C)Cc1c(C2CCCCC2)nc2ccc(Br)cn12 16%
Cc1ccc2c(C(=O)CN3CCCC3)c(C)[nH]c2c1 7.2%
O=C(Nc1ccc(S(=O)(=O)Nc2nccs2)cc1)c1cc(-c2ccncc2)nc2ccccc12 11.9%
COCC(C)NC(=O)COc1nncc2ccccc12 (centres undefined) 0.55%
O=C(NC(c1ccc(-c2ccccc2)cc1)c1cnccn1)C1CCN(CCOc2ccc(Cl)cc2Cl)CC1 (centres undefined) 37.4%
Cc1ccc(NN=C2C(=O)OC(C)(C)OC2=O)c(C)c1 -290%
O=C(COC(=O)CNC(=O)c1ccco1)Nc1ccc(F)cc1 8.45%
O=C1CCNCCN1[C@H](CO)Cc1ccccc1 3.53%
COc1ccc(CN(C)C(=O)Cc2c[nH]c3ccccc23)c(OC)c1OC 13.2%
O=C(NCc1cccc(C(F)(F)F)c1)c1ccc2sc(COCCO)nc2c1 -51.8%
Cc1ccc(SCC(=O)N2CCN(c3ccc(F)cc3)CC2)cc1 8.76%
O=C(Nc1ccc(F)cc1)C1CCN(C(=O)c2ccc([N+](=O)[O-])cc2)CC1 17.8%
CCN(CC)CCNC(=O)Cn1cnc2sc(C)c(S(=O)(=O)N3CCOCC3)c2c1=O -0.66%
Cc1ccccc1NC(=O)Cc1nc(COC(=O)c2ccc(C(F)(F)F)cc2)cs1 -7.19%
CN(C)S(=O)(=O)c1cccc(C(=O)OCC(=O)N2CCCC2=O)c1 -2.53%
Cc1ccc(C)c(S(=O)(=O)N2CCN(C(=O)Nc3ccccc3)CC2)c1 5.32%
COc1cncc(-c2cnc3sc(NCCc4ccccn4)nn23)c1 37.3%
Cc1coc(C)c1C(=O)CC1(O)C(=O)N(C)c2ccc(Cl)cc21 (centres undefined) 7.27%
CC(=O)Nc1ccc(S(=O)(=O)N(C)c2nc3ccccc3nc2Cl)cc1 2.27%
CC1(C(=O)NS(=O)(=O)c2ccccc2)CCN1C(=O)c1ccccc1 (centres undefined) 8.86%
CCc1ccc(CNC(=O)C2CC(=O)N(CCc3ccc(C)cc3)C2)cc1 (centres undefined) 7.77%
O=C(Nc1cccc(NC(=O)c2ccccc2[N+](=O)[O-])c1)c1ccccc1Cl -9.06%
COc1cccc(CNc2nc(NCc3ccccc3OC)nc3ccsc23)c1 30.7%
Cc1nc2c(OCc3ccc(Cl)cc3Cl)cccn2c1N(C)CC1CC1 27.9%
CS(=O)(=O)/C(C#N)=C/c1cccn1S(=O)(=O)c1ccc([N+](=O)[O-])cc1 -17.4%
CC1(C(=O)Nc2cccc(Oc3ccccc3)c2)CCN1Cc1ccccc1Cl (centres undefined) 18.7%
COc1ccc(C(CCNCc2ccccc2F)c2ccc(F)cc2)cc1 (centres undefined) 17.7%
COC(=O)c1ccccc1N=NNc1ccc([N+](=O)[O-])cc1 -132%
CC1(C(=O)NS(=O)(=O)c2ccccc2)CCN1C(=O)C/C=C/c1ccccc1 (centres undefined) -9.64%
